The text below walks through data of PubChem BioAssay (NCATS).

Structures are written as SMILES. Records with an inconclusive call do not appear. Active and inactive are the calls of the source. Calls come from the whole dose curve; as a rule, active = well fitted curve in either direction with a large enough effect (not every such curve was filed as active); inconclusive = small, poorly fitted or top-dose-only effect, or another doubt; inactive = flat fitted curve, though single readings scatter.

A short description of the assay: AP1 Signaling Pathway (AID 357).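 Note: ME-180 reporter cells stimulated with EGF at its EC50 level.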 The conditions noted are these: ME-180 (cervical carcinoma) AP-1-bla reporter, EGF-induced, beta-lactamase ratio, 5 h; series mostly up to 17.2 µM. From the text: NCGC Assay Overview: Activator protein-1 (AP-1), a transcription factor, plays an important role in tumor genesis by regulating genes involved in cell proliferation, differentiation, apoptosis, and angiogenesis. AP-1 activity is induced by a complex network of signaling pathways that involves extracellular signals, such as growth factors. The AP-1 protein complex formed from c-Fos and c-Jun binding to the AP-1 response element results in transcriptional activation of genes containing such elements within their promoter. Low molecular weight molecules have been discovered and developed to modulate various components of these signaling pathways, for example, MAP kinase inhibitors. However, many points of pathway modulation remain untested due to the lack of chemical probes making this signaling locus of general interest. Using a beta-lactamase reporter-gene under control of the AP-1 response element, a cell-based assay [CellSensor(TM) AP-1-bla ME-180 developed by Invitrogen Corp.] was used to measure EGF-induced signaling. Library compounds were measured for their ability to modulate positively or negatively the action of EC50 EGF on reporter gene activity. Compounds were screened in a titration series in 1536-well format. Positive and negative modulators were identified based on the AC50 values derived from the screening data.
NCGC Assay Protocol Summary: 2500 cells/5uL in Opti-MEM medium containing 0.5% dialyzed FBS, 0.1 mM NEAA, 1 mM sodium pyruvate and 10 mM HEPES was dispensed into 1536-well plates and cells were cultured at 37 degrees Celsius overnight. […] After centrifugation at 1000 rpm for 2 seconds the plates were incubated at 37 degrees Celsius for 5 hours. 1 uL of CCF4-dye mixture was added to each well. After incubated at room temperature for 2.5 hours the plates were measured on an EnVision plate reader at Excitation 405nm, Emission1=460nm and Emission 2=530nm. The %Activity was determined from the ratio of 460nm/530nm.
In the case of `COCCOC(=O)C1=C(C)NC(C)=C(C(=O)OC(C)C)[C@H]1c1cccc([N+](=O)[O-])c1`, the result was inactive.

In the case of `c1ccc2c3c([nH]c2c1)[C@@H]1[C@H]2CC[C@H]([C@H]4CCCN[C@H]42)N1CC3`, the outcome was inactive.

`CC(=O)N(C[C@@H](C)C(=O)O)c1c(I)cc(I)c(N)c1I`: the result was inactive.

Regarding `CS(=O)(=O)Nc1cccc(-c2nc(Nc3ccc(F)cc3)c3ccccc3n2)c1`, the outcome was inactive.

Consider `CN1CCO[C@H](c2ccccc2)c2ccccc2C1`, for which the result was inactive.

On to `CN(C)CCn1nnnc1SCC1=C(C(=O)O)N2C(=O)[C@@H](NC(=O)Cc3csc(N)n3)[C@@H]2SC1`, for which the outcome was inactive.

As for `CC1(C)O[C@H]2C[C@@H]3[C@H]4CCC5=CC(=O)CC[C@@]5(C)[C@]4(F)[C@@H](O)C[C@@]3(C)[C@@]2(C(=O)CCl)O1`, the outcome was inactive.

`C[N+](C)(CCCOc1ccccc1)c1ccccc1`: the outcome was inactive.

Turning to `COc1cc2c(cc1OC)-c1cc3ccc(OC)c(OC)c3c[n+]1CC2`, the result was inactive.

As for `C[N+]1(C)C[C@@H](O)C[C@@H]1C(=O)[O-]`, the result was inactive.

As to `C[C@@H](C(=O)O)c1ccc(N2Cc3ccccc3C2=O)cc1`, the outcome was inactive.

Consider `C[C@@H]1C[C@@H]2[C@H]3CCC4=CC(=O)C=C[C@]4(C)[C@]3(F)[C@@H](O)C[C@]2(C)[C@@]1(O)C(=O)CO`, for which the outcome was inactive.

In the case of `Cc1nccn1C[C@@H]1CCc2c(c3ccccc3n2C)C1=O`, the outcome was inactive.

In the case of `NC(=O)N[C@H]1NC(=O)NC1=O`, the result was inactive.

Take `CC(=O)N[C@H](CS)C(=O)O`: the outcome was inactive.

As to `CNCCC=C1c2ccccc2C=Cc2ccccc21`, the outcome was inactive.

`NS(=O)(=O)c1cc2c(cc1C(F)(F)F)N[C@H](Cc1ccccc1)NS2(=O)=O`: the result was inactive.

Consider `CC1=C(C(=O)O)N2C(=O)[C@@H](NC(=O)[C@@H](N)c3ccc(O)cc3)[C@@H]2SC1`, for which the result was inactive.

As to `CCCC(=O)Nc1ncnc2c1ncn2[C@@H]1O[C@H]2COP(=O)(O)O[C@@H]2[C@@H]1OC(=O)CCC`, the outcome was inactive.

As for `COc1cc2nc(N3CCN(C(=O)[C@@H]4COc5ccccc5O4)CC3)nc(N)c2cc1OC`, the outcome was inactive.

`N#Cc1cccc(-c2cncnc2-n2ccnc2)c1`: the result was inactive.

Consider `C=N[C@H](C(=O)N[C@@H]1C(=O)N2[C@@H]1SC(C)(C)[C@@H]2C(=O)O)c1ccccc1`, for which the outcome was inactive.

As for `C[C@H](CCC(=O)NCC(=O)O)[C@H]1CC[C@H]2[C@H]3[C@@H](C[C@@H](O)[C@]12C)[C@]1(C)CC[C@H](O)C[C@@H]1C[C@@H]3O`, the outcome was inactive.

With `O=C(O)COCCN1CCN([C@@H](c2ccccc2)c2ccc(Cl)cc2)CC1`, the result was inactive.

Turning to `CC[C@@H]1OC(=O)[C@H](C)[C@H](O[C@@H]2C[C@](C)(OC)[C@H](O)[C@H](C)O2)[C@H](C)[C@H](O[C@@H]2O[C@@H](C)C[C@@H](N(C)C)[C@@H]2O)[C@](C)(O)C[C@H](C)[C@@H]2N[C@H](COCCOC)O[C@H]([C@@H]2C)[C@]1(C)O`, the outcome was inactive.

For the compound `CN(C)c1ccc(-c2nccc(NCc3ccccc3)n2)cc1`, the result was inactive.

Take `NC(=O)c1ccc[n+]([C@@H]2O[C@H](COP(=O)([O-])OP(=O)(O)OC[C@H]3O[C@@H](n4cnc5c(N)ncnc54)[C@@H](O)[C@@H]3O)[C@@H](O)[C@@H]2O)c1`: the outcome was inactive.

Turning to `O=C(c1cc(C(F)(F)F)cc(C(F)(F)F)c1)N1CCC[C@@]2(CCN(c3ccccn3)C2)C1`, the outcome was inactive.

Take `CCC(=O)O[C@@H]1[C@H](C)O[C@H](O[C@H]2[C@@H](N(C)C)[C@H](O)[C@@H](O[C@@H]3[C@@H](CC=O)C[C@@H](C)[C@@H](O)/C=C\C=C/C[C@@H](C)OC(=O)C[C@@H](OC(=O)CC)[C@H]3OC)O[C@H]2C)C[C@]1(C)O`: the outcome was inactive.

On to `CN1CCN([C@@H](c2ccccc2)c2ccc(Cl)cc2)CC1`, for which the outcome was inactive.

Take `Cc1cccc(C)c1NC(=O)[C@H](C)N`: the outcome was inactive.

For the compound `O=c1cc(-c2ccc(O)cc2)oc2c([C@H]3O[C@@H](CO)[C@@H](O)[C@@H](O)[C@@H]3O)c(O)cc(O)c12`, the result was inactive.

As for `NCC[C@H](O)C(=O)N[C@H]1C[C@@H](N)[C@@H](O[C@H]2O[C@@H](CN)[C@@H](O)[C@@H](O)[C@@H]2O)[C@@H](O)[C@@H]1O[C@H]1O[C@@H](CO)[C@@H](O)[C@@H](N)[C@@H]1O`, the result was inactive.

Consider `Clc1cnccn1`, for which the result was inactive.

In the case of `CCC[C@H]1C[C@H](C(=O)N[C@H]([C@@H]2O[C@H](SC)[C@@H](O)[C@H](O)[C@@H]2O)[C@H](C)O)N(C)C1`, the outcome was inactive.

`CC[C@@H]1OC(=O)[C@H](C)[C@H](O[C@@H]2C[C@](C)(OC)[C@H](O)[C@H](C)O2)[C@H](C)[C@H](O[C@@H]2O[C@@H](C)C[C@@H](N(C)C)[C@@H]2O)[C@](C)(O)C[C@H](C)C(=NOCOCCOC)[C@H](C)[C@H](O)[C@]1(C)O`: the outcome was inactive.

Regarding `N[C@H](Cc1cc(I)c(Oc2cc(I)c(O)c(I)c2)c(I)c1)C(=O)O`, the outcome was inactive.

For `C1CCN2C[C@@H]3C[C@@H](CN4CCCC[C@H]34)[C@H]2C1`, the outcome was inactive.

Consider `c1ccc(CNc2ncnc3nc[nH]c23)cc1`, for which the outcome was inactive.

For the compound `C[C@@H]1Cc2ccccc2N1NC(=O)c1ccc(Cl)c(S(N)=O)c1` (stereo not given in full), the outcome was inactive.
